# According to ChEMBL document CHEMBL3988442, “University of Dundee, Small-Polar-MMV Screening Library” (2021):
# For some of these results: Entries with a potency or affinity are not part of this list.
# Legend:
# Set-up in all cases: scale not given: direction of the effect not stated beside the values
# [1] = target: Protein translocase subunit SecA (Escherichia coli (strain K12)) (UniProt P10408); assay: Assay to Identify E. coli SecA ATPase Inhibitors; format: functional; details: 30 µM
# [2] = target: T1, Ubiquitin-activating enzyme e1, putative (Leishmania donovani (strain BPK282A1)) (UniProt E9BSI1); assay: Leishmania donovani Ubiquitin Activating Enzyme (LdE1); format: functional; details: 30 µM
# T1 sequence (whole entry): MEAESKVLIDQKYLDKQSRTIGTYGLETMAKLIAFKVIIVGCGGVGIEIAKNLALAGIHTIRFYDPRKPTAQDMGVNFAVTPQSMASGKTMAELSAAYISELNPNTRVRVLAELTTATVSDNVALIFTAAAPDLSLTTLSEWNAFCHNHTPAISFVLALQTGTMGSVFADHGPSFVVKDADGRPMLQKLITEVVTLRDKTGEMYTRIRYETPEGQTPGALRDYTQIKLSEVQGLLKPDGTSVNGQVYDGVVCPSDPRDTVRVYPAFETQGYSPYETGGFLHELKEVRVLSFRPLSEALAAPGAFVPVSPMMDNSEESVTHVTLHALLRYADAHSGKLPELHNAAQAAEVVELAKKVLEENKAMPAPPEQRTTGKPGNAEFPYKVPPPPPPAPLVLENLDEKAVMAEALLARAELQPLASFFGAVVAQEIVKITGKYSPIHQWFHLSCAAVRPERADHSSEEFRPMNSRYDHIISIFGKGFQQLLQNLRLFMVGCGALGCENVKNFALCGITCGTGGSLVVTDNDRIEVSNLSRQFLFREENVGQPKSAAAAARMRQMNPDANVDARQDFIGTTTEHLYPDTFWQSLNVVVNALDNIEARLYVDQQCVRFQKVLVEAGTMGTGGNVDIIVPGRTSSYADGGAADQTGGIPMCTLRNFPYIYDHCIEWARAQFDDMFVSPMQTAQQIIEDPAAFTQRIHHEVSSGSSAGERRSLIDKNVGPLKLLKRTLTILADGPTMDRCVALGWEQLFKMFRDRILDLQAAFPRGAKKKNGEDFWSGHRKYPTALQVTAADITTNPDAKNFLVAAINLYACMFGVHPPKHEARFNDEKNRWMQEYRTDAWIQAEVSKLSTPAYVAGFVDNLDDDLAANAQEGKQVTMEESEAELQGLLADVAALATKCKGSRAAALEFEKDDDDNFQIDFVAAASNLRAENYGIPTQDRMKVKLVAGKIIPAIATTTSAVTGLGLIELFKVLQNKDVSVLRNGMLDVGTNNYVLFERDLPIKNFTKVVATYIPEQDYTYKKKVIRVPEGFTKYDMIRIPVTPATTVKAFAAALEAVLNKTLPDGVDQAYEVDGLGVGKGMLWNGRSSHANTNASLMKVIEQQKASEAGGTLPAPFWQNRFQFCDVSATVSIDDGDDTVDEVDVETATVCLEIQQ
# [3] = target: AMP-activated protein kinase, AMPK (Homo sapiens) (UniProt P54646+O43741+P54619+Q9UGJ0+Q9Y478+Q13131+Q9UGI9); assay: AMP-dependent Kinase enzyme assay. An in vitro enzyme assay that detects ADP turnover that is directly proportional to AMPK activity. This uses naive AMPK that is activated during the assay with MK-8722; format: functional; details: 30 µM
# [4] = target: Sialic acid-binding Ig-like lectin 9 (Homo sapiens) (UniProt Q9Y336); assay: Hs-Siglec9 ALPHAscreen SOP 20170721; details: 10 µM
# [5] = system: Trypanosoma cruzi; assay: Trypanosoma cruzi phosphomannomutase and mannose-1-phosphate guanylyltransferase assay; format: functional; details: 10 µM
# [6] = target: T2, Arginase-2, mitochondrial (Homo sapiens) (UniProt P78540); assay: in vitro enzyme assay to detect the production of urea directly proportional to the activity of Arginase II; format: functional; details: 33.3 µM; also: in the data most compounds retested in dose-response had high values
# T2 sequence (whole entry): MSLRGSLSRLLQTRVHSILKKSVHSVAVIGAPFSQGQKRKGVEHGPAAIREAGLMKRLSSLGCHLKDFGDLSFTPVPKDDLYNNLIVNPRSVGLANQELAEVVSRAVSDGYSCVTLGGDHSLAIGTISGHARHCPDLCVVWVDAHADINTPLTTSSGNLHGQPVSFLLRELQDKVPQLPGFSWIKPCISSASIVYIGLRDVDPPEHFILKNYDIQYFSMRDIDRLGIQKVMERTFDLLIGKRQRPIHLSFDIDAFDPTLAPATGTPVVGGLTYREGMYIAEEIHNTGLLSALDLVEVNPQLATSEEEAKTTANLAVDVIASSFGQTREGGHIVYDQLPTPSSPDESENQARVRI
# [7] = target: T3, Proteasome subunit beta (Trypanosoma cruzi) (UniProt O96673); assay: Trypanosoma cruzi proteasome chymotrypsin-like activity (TcProtChymo) assay.; also: in the data most compounds retested in dose-response had high values; format: functional; details: 9.37 µM
# T3 sequence (whole entry): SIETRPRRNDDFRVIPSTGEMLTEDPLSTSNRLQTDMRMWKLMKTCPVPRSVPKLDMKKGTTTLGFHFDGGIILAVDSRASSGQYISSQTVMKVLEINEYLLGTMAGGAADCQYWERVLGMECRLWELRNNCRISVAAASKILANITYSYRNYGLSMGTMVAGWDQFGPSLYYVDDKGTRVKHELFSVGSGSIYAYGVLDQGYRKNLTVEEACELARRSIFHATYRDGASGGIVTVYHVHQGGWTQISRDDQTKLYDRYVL
# [8] = species on record: Homo sapiens; assay: To identify inhibition of the IFN signalling (Jak-Stat) pathway via expression of an eGFP reporter gene under the control of an IFN-stimulated response element (ISRE) containing MxA promoter.; format: functional; details: 30 µM
# [9] = target: T4, Tyrosyl-tRNA synthetase, putative (Trypanosoma cruzi (strain CL Brener)) (UniProt Q4DSP6); assay: Trypanosoma cruzi tyrosyl tRNA synthetase (TcYRS) _High Tyrosine SOP; format: functional; details: 30 µM; also: in the data most compounds retested in dose-response had high values
# T4 sequence (whole entry): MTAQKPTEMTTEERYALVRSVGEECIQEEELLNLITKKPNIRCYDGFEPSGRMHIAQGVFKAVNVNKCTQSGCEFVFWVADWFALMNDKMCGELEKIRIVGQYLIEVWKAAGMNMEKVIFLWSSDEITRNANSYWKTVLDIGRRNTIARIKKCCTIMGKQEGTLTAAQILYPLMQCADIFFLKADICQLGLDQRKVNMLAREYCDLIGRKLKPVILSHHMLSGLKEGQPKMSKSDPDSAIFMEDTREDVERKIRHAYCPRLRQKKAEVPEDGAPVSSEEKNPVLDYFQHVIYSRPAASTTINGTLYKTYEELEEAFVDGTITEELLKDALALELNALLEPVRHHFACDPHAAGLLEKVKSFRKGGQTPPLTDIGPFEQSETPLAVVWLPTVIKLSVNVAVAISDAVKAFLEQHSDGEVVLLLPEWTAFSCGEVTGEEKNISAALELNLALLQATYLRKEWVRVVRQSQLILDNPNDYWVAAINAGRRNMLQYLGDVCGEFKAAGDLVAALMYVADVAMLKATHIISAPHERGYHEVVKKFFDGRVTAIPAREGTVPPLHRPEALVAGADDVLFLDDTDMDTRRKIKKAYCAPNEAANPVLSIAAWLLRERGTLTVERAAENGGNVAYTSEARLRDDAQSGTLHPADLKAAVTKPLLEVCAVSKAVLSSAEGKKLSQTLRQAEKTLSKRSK
# [10] = target: T4, Tyrosyl-tRNA synthetase, putative (Trypanosoma cruzi (strain CL Brener)); assay: Trypanosoma cruzi tyrosyl tRNA synthetase (TcYRS) SOP; format: functional; details: 30 µM
# [11] = target: Chromo domain-containing protein 1 (Saccharomyces cerevisiae (strain ATCC 204508 / S288c) (Baker's yeast)) (UniProt P32657); assay: ScCHD-1 Enzyme Inhibition Assay; format: functional; details: 30 µM; also: in the data most compounds retested in dose-response had high values
# Sequence of Chromo domain-containing protein 1 (Saccharomyces cerevisiae (strain ATCC 204508 / S288c) (Baker's yeast)) (P32657 whole entry, the tested form may be a part): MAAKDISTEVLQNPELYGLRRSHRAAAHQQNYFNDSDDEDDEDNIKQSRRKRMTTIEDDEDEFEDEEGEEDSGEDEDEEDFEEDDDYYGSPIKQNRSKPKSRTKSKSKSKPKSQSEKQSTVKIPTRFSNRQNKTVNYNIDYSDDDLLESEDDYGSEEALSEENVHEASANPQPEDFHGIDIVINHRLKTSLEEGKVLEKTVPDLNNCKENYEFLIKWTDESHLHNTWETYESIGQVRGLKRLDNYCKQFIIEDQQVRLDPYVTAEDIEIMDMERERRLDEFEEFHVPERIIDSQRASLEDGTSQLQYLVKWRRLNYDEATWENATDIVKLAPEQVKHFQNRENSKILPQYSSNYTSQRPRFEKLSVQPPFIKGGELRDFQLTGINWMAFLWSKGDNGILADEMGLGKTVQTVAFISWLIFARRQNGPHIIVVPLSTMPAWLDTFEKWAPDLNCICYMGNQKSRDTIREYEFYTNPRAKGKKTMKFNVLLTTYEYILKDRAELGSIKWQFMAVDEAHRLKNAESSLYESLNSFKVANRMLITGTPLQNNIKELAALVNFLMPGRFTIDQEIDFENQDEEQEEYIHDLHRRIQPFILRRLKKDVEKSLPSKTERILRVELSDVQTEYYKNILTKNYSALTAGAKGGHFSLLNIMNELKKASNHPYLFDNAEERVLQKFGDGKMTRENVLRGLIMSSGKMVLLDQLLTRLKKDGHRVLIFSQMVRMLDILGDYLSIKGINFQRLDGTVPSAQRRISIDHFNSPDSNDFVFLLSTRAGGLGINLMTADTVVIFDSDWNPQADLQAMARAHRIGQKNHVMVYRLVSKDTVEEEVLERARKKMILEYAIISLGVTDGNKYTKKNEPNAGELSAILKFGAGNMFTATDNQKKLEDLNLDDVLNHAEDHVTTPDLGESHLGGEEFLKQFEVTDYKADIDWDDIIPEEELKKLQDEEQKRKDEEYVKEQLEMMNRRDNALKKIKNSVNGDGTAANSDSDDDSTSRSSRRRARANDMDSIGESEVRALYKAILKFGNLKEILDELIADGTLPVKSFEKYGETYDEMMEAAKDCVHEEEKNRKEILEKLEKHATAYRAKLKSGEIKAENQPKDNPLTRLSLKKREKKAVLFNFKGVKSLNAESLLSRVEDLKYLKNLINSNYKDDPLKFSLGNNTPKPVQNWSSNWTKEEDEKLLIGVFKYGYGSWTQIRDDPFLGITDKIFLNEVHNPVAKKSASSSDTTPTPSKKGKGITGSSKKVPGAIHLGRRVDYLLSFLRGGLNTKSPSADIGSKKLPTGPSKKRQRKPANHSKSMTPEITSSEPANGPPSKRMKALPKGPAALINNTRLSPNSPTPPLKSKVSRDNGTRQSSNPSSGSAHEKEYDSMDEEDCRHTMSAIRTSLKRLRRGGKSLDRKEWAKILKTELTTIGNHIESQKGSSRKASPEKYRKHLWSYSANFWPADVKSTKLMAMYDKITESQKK
# Sequence of Protein translocase subunit SecA (Escherichia coli (strain K12)) (P10408 whole entry): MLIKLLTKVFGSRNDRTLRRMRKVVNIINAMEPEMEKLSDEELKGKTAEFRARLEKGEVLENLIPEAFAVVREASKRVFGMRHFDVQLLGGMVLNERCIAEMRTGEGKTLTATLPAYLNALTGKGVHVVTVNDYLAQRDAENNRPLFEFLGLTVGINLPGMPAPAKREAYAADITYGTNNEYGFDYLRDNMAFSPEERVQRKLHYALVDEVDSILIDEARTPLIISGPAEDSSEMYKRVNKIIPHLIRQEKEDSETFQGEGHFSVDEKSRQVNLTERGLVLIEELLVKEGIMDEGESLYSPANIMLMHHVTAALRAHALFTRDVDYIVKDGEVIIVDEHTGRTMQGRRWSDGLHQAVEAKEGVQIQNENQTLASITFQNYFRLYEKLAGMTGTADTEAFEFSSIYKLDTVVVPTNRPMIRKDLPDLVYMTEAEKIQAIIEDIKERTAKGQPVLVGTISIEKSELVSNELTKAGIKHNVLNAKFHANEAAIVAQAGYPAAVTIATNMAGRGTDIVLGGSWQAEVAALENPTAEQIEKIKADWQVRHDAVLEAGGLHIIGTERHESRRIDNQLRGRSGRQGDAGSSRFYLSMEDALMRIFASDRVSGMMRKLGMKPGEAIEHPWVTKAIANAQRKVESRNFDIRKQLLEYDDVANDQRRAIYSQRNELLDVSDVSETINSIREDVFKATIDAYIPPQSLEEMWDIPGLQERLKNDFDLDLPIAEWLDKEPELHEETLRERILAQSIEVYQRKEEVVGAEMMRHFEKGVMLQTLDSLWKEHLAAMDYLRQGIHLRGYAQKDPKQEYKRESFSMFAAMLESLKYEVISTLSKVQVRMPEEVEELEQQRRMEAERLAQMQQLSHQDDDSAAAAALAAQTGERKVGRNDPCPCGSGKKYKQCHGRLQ
# Sequence of Sialic acid-binding Ig-like lectin 9 (Homo sapiens) (Q9Y336 whole entry): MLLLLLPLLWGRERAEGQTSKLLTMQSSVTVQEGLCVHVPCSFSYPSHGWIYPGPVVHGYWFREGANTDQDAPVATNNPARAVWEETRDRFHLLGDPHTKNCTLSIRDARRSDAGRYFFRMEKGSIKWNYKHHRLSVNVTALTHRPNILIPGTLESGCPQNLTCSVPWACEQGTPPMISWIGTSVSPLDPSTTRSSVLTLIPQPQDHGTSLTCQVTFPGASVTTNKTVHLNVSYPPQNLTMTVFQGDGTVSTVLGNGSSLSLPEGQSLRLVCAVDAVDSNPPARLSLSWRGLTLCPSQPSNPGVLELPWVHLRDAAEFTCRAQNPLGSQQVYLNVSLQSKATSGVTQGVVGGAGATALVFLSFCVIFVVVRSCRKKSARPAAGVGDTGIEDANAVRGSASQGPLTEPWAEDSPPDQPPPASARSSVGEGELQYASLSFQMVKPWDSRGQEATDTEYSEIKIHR
Compound,Percent Effect [1],Percent Effect [2],Percent Effect [3],Percent Effect [4],Percent Effect [5],Percent Effect [6],Percent Effect [7],Percent Effect [8],Percent Effect [9],Percent Effect [10],Percent Effect [11]
CCc1nc(CN2CCN(C(=O)c3cnccn3)CC2)cs1,-2.42%,5.41%,-4.67%,12.2%,4.92%,-5.73%,15.3%,11.6%,1.98%,11%,-2.71%
CCN1CCC(NC(=O)CN2CCc3c(ncn3C)C2)CC1,-4.55%,6.33%,-3.84%,-0.206%,-3.59%,6.24%,9.43%,10.1%,-7.29%,0%,-5.67%
O=C(O)[C@]12CCCN(Cc3ccncc3)[C@@H]1CCN(c1cnccn1)C2,-3.31%,2.67%,-1.2%,-3.96%,-6.91%,-0.521%,21.6%,22%,-0.546%,1.24%,-6.37%
CCc1nc2n(n1)CC(NCC(=O)Nc1ccc(Cl)cn1)CC2 (stereo not drawn),-0.524%,10.1%,-6.65%,-1.69%,-7.65%,3.04%,5.82%,12.9%,0.493%,3.8%,-7.63%
CC(C)C(C)NC(=O)Nc1ccccc1CN1CCOCC1 (stereo not drawn),-7.45%,2.7%,0.895%,4.22%,1.47%,2.23%,2.66%,-10.3%,6.45%,11.1%,-3.52%
CC[C@H](C)[C@H](NC(=O)Cc1csc(-c2cccc(Cl)c2)n1)C(=O)O,-3.85%,9.33%,11.6%,11.9%,0.982%,-4.75%,12.6%,-8.02%,4.23%,7.69%,-5.96%
CCS(=O)(=O)NCCNC(=O)c1cc(Cl)c2c(c1)OCCCO2,-1.06%,8.11%,-7.22%,31.3%,1.47%,5.21%,8.33%,12.9%,2.15%,16.1%,-5.31%
COc1ccc(-n2nnc(C(=O)NC(C)C)c2C2CC2)cc1,-1.4%,1.39%,-9.18%,9.95%,4.96%,15%,4.21%,9.68%,0%,0%,-0.372%
